The source of these data is PubChem BioAssay (EPA / NIEHS).

Assay [1] can be described thus: ATG_GRE_CIS: Attagene CIS-FACTORIAL HepG2 Assay for human Glucocorticoid Response Elements (GRE) (AID 2282947). The note with it: HepG2 GRE cis-reporter, Attagene multiplex mRNA; actives raise or lower the signal. A digest of the protocol: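 Endogenous transcription factor activity is read through cis-element reporter constructs transiently transfected into HepG2 cells. After 24 h treatment, labelled RT-PCR products are resolved by capillary electrophoresis; DMSO sets baseline for bidirectional curve fitting.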

A short description of assay [2]: ATG_ISRE_CIS: Attagene CIS-FACTORIAL HepG2 Assay for human Interferon Regulatory Factor 1 (IRF1) binding to an Interferon-Stimulated Response Element (ISRE) (AID 2282948). The note with it: HepG2 ISRE cis-reporter (Attagene), mRNA transcription readout; actives raise or lower the signal. Summed up: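 Quantitation relies on labelled RT-PCR fragments separated by capillary electrophoresis. Human HepG2 cells bearing cis-promoter reporter constructs were treated 24 h; DMSO served as baseline for bidirectional fitting.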

Assay [3] is described as follows: ATG_M_32_CIS: Attagene CIS-FACTORIAL HepG2 Assay for M32 Transcription Factor (Internal Marker) (AID 2282949).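 Note: background control marker of the multiplexed CIS panel rather than a real target.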 Particulars: HepG2 Attagene cis-factorial M32 reporter, mRNA; actives raise or lower the signal. Summed up:
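Internal background marker read-out: RT-PCR/capillary electrophoresis fluorescence of reporter transcripts from transiently transfected HepG2 cells after 24 h chemical exposure. Activity fitted bidirectionally relative to DMSO negative control.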

Assay [4] is described as follows: ATG_M_06_CIS: Attagene CIS-FACTORIAL HepG2 Assay for M06 Transcription Factor (Internal Marker) (AID 2282950). Particulars: HepG2 Attagene CIS-FACTORIAL M06 internal marker reporter; actives raise or lower the signal. A digest of the protocol:
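Steps: transfect HepG2 with multiplexed cis-element reporter constructs; dose chemical 24 h; extract RNA with DNase treatment; reverse-transcribe, PCR-amplify, 6-FAM label, HpaI digest; separate fragments by capillary electrophoresis. Activity fitted both directions versus DMSO.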

Assay [5] deals with Hypoxia-inducible factor 1-alpha (Homo sapiens) (UniProt Q16665). Kind of assay: ATG_HIF1a_CIS: Attagene CIS-FACTORIAL HepG2 Assay for human Hypoxia Inducible Factor 1 (HIF1A) (AID 2282951). Particulars: HepG2 Attagene cis-factorial HIF1a reporter transcription; actives raise or lower the signal. Summed up: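 Measures endogenous transcription-factor activity through cis-regulated reporter mRNA in HepG2. Cells dosed 24 h; transcripts quantified by RT-PCR with 6-FAM-labelled products separated by capillary electrophoresis; DMSO serves as negative control.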
Sequence of Hypoxia-inducible factor 1-alpha (Homo sapiens) (Q16665 whole entry, looked up): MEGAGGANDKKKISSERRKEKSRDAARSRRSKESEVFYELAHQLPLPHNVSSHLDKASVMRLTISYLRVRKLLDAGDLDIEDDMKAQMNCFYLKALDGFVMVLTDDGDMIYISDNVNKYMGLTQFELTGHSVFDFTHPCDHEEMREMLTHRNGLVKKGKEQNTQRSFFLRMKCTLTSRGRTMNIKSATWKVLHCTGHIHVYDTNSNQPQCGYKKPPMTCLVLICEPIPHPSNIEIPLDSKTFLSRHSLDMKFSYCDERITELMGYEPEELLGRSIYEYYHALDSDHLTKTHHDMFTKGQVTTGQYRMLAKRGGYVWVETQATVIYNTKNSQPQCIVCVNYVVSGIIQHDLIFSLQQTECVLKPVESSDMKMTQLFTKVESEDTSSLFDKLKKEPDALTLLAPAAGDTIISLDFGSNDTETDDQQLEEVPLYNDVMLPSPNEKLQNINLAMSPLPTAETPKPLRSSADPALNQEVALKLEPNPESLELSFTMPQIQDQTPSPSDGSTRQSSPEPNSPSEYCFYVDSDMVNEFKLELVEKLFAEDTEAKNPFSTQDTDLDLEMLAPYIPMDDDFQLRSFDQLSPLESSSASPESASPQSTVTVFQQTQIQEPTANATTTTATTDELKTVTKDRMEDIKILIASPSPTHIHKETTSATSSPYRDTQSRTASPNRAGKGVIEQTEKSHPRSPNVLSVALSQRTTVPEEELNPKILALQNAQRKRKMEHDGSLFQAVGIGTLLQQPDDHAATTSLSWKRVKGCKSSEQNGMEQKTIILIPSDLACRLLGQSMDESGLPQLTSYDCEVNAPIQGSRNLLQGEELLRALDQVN

Assay [6] deals with Hepatocyte nuclear factor 6 (Homo sapiens) (UniProt Q9UBC0). Put plainly: ATG_HNF6_CIS: Attagene CIS-FACTORIAL HepG2 Assay for human Hepatocyte Nuclear Factor 6 (HNF6) (AID 2282952). The note with it: HepG2 Attagene cis-factorial HNF6 reporter transcription; actives raise or lower the signal. Summed up:
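HepG2 cells transiently transfected with cis-element-driven multiplexed reporter units measuring endogenous transcription factor activity. After 24 h exposure, reporter mRNA quantified by RT-PCR, FAM-labelled fragments and capillary electrophoresis; bidirectional fitting versus DMSO.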

The target in assay [7] is Heat shock factor protein 1 (Homo sapiens) (UniProt Q00613). Kind of assay: ATG_HSE_CIS: Attagene CIS-FACTORIAL HepG2 Assay for human Heat Shock Transcription Factor 1 (HSE) (AID 2282953). Particulars: HepG2 HSE cis-reporter, Attagene RNA transcription; actives raise or lower the signal. A digest of the protocol: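 Cells were transfected with cis-element-driven reporter constructs, dosed for 24 h, then total RNA was reverse-transcribed and reporter cDNA amplified, FAM-labelled and digested with HpaI. Fragments were resolved by capillary electrophoresis; gain or loss was fitted against DMSO.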
Sequence of Heat shock factor protein 1 (Homo sapiens) (Q00613 whole entry, looked up, the tested form may be a part): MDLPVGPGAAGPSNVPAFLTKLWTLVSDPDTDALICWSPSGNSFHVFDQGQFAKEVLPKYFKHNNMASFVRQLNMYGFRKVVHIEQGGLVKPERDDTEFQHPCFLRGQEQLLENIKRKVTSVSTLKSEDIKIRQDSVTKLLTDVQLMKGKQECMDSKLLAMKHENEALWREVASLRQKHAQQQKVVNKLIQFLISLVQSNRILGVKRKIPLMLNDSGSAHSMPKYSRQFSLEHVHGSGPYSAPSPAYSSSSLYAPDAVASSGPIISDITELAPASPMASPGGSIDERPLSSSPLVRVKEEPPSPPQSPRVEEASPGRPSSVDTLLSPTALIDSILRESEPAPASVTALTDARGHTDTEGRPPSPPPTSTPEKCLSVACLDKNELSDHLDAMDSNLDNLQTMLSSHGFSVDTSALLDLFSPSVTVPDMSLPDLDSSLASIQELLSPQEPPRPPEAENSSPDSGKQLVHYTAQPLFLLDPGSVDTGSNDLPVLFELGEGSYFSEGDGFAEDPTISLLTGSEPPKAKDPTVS

A short description of assay [8]: ATG_MRE_CIS: Attagene CIS-FACTORIAL HepG2 Assay for human Metal Responsive Element (MRE) (AID 2282954). The note with it: HepG2 MRE cis-reporter transcription, Attagene multiplex; actives raise or lower the signal. A digest of the protocol:
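Fluorescent reporter fragments separated by capillary electrophoresis give mRNA induction for the MRE unit after 24 h treatment of transfected HepG2 cells. Endogenous transcription-factor activity is read; DMSO serves as negative control and baseline.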

Assay [9] can be described thus: ATG_PBREM_CIS: Attagene CIS-FACTORIAL HepG2 Assay for human Phenobarbital-responsive Enhancer Module (PBREM) (AID 2282955). The note with it: HepG2 PBREM cis-reporter, Attagene multiplexed transcription; actives raise or lower the signal. A digest of the protocol: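 Fluorescence of labelled reporter cDNA fragments, resolved by capillary electrophoresis, gives mRNA induction in transfected HepG2 cells treated for 24 h; DMSO serves as negative control and baseline.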

For assay [10], the target named is Paired box protein Pax-6 (Homo sapiens) (UniProt P26367). Put plainly: ATG_Pax6_CIS: Attagene CIS-FACTORIAL HepG2 Assay for human Paired Box 6 (PAX6) (AID 2282956). Particulars: HepG2 CIS-FACTORIAL PAX6 reporter transcription, RNA readout; actives raise or lower the signal. Summed up:
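After twenty-four hours of chemical exposure, transfected HepG2 cells are harvested for RNA. Cis-promoter reporter transcripts are amplified, fluorescently labelled and sized by capillary electrophoresis, with gain and loss of signal scored against DMSO.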

Active and inactive are the calls of the source. Rule for the calls: active = hit-call score of the fitted dose curve at least 0.9, where 1 is the maximum; inactive = score below 0.9.

Sequence of Hepatocyte nuclear factor 6 (Homo sapiens) (Q9UBC0 whole entry, looked up, the tested form may be a part): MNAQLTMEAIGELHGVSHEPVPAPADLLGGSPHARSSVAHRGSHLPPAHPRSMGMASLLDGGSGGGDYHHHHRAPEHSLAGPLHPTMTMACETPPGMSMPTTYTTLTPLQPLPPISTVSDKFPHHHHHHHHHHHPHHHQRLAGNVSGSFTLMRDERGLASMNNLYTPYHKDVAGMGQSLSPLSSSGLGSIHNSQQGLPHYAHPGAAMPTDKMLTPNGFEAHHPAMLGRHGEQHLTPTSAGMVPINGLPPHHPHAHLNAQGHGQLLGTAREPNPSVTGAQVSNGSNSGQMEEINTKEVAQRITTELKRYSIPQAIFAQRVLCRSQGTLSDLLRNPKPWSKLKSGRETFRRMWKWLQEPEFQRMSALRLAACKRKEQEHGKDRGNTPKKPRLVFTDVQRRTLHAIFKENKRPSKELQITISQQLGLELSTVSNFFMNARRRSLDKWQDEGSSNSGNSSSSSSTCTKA
Sequence of Paired box protein Pax-6 (Homo sapiens) (P26367 whole entry, looked up): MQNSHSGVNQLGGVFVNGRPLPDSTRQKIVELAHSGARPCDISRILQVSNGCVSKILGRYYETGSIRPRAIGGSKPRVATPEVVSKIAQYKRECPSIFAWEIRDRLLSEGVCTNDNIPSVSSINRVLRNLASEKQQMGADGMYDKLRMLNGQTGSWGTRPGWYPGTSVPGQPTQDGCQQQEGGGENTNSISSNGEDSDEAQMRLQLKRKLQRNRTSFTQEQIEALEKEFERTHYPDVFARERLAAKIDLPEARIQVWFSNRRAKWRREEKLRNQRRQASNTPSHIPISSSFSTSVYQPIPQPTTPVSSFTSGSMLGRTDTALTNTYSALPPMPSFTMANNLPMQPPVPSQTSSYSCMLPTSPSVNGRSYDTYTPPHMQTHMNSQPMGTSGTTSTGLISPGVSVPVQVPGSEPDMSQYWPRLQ

In the case of `CCN(CC)C(=O)N(CC)CC`, the compound was classed as inactive in [1], in assay [2], in assay [3], in assay [4], in assay [5] and in assay [6]. Further, the call in assay [7], in [8], in assay [9] and in assay [10] was inactive.
With `CC1=CC[C@@]23C[C@@H]1C(C)(C)[C@@H]2CC[C@H]3C`, the result in [1], in [2], in [3], in assay [4], in assay [5] and in assay [6] was inactive. The result in assay [7], in [8], in [9] and in assay [10] was inactive.
With `Nc1ccc(NCCO)c([N+](=O)[O-])c1`, the compound was called inactive in assay [1], in assay [2], in [3], in assay [4], in [5] and in [6]. Further, the outcome in assay [7], in [8], in assay [9] and in assay [10] was inactive.
By AC50 is commonly meant the midpoint of the concentration-response curve, whichever way the signal moves. With `CC=CC=CCOC(=O)C(C)C`, the compound was classed as inactive in assay [1], in assay [3], in [4], in [5], in assay [6] and in [7]. The outcome in assay [8], in assay [9] and in assay [10] was inactive. For the same compound, in [2], the AC50 was 100 µM (active).
For the compound `CCCCCCCCCCCCN1CCCCCC1=O`, the compound was classed as inactive in assay [1], in assay [2], in assay [3], in assay [4], in [5] and in assay [6]. Further, the result in assay [8] and in assay [10] was inactive. For the same compound, the AC50 in assay [7] is 15.8 µM (active); in [9] it was 9.68 µM (active).
As to `O=C(O)c1cc(C(=O)O)cc([N+](=O)[O-])c1`, the compound was called inactive in [1], in [2], in [3], in assay [4], in [5] and in [6]. The outcome in assay [7], in [8], in [9] and in assay [10] was inactive.
Take `BrCc1cccc(Oc2ccccc2)c1`: the compound was classed as inactive in assay [1], in [2], in assay [3], in assay [4], in assay [5] and in [6]. Further, the call in assay [7], in assay [8], in [9] and in assay [10] was inactive.
As for `COC(=O)Nc1ccc(Cl)c(Cl)c1`, the figures for the concentration at half-maximal activity (AC50) in assay [1], in [2] and in assay [8] were 25.7 µM (active), 30.7 µM (active) and 49.7 µM (active), respectively. Also, the compound was classed as inactive in assay [3], in assay [4], in [5], in [6], in assay [7] and in [9]. In addition, in assay [10], the call was inactive.
As to `Cc1cc(=O)oc2cc(N(C)C)ccc12`, the compound was called inactive in [1], in assay [2], in assay [3], in [4], in assay [5] and in assay [6]. The outcome in assay [7], in assay [8] and in [10] was inactive. Besides, the concentration at half-maximal activity (AC50) in [9] is 100 µM (active).
Turning to `O=[N+]([O-])c1ccc(O)cc1C(F)(F)F`, the call in assay [1], in assay [3], in assay [4], in [5], in assay [6] and in assay [7] was inactive. The result in assay [9] and in assay [10] was inactive. Also, the results for the concentration at half-maximal activity (AC50) in [2] and in assay [8] were 48 µM (active) and 61.1 µM (active), respectively.
`C=Cc1ccc(C)cc1`: the call in assay [1], in assay [2], in assay [3], in assay [4], in assay [5] and in [6] was inactive. Also, the outcome in [7], in assay [8], in assay [9] and in assay [10] was inactive.
Consider `CCCOC(=O)c1c(Cl)c(Cl)c(Cl)c(Cl)c1C(=O)OCCC`, for which the call in assay [1], in assay [3], in assay [4], in [5], in assay [6] and in assay [7] was inactive. Also, the result in assay [9] and in assay [10] was inactive. In addition, the AC50 was 62.1 µM (active) in [2] and 162 µM (active) in [8].
In the case of `CCC(C)S` (centres undefined), the compound was classed as inactive in assay [1], in assay [2], in [3], in [4], in [5] and in [6]. Besides, the compound was classed as inactive in assay [7], in assay [8], in assay [9] and in assay [10].
Take `COc1ccc(OC)c(N=Nc2c(O)ccc3ccccc23)c1`: the result in assay [1], in [2], in [3], in assay [4], in [5] and in assay [6] was inactive. In addition, the compound was classed as inactive in assay [7], in assay [8], in [9] and in [10].
Consider `CCCCCCCCC=CCCCCCCCC1=NCCN1CCO`, for which the result in assay [1], in assay [3], in assay [4], in assay [5], in assay [6] and in assay [7] was inactive. Further, the result in [8], in assay [9] and in [10] was inactive. The AC50 in [2] was 189 µM (active).
As to `CC(C)(N=C=O)c1cccc(C(C)(C)N=C=O)c1`, the result in assay [1], in [2], in assay [3], in assay [4], in assay [5] and in assay [6] was inactive. In addition, the outcome in [7], in assay [8], in [9] and in assay [10] was inactive.
On to `COc1cc(CCC(C)=O)ccc1O`, for which the result in assay [1], in assay [2], in assay [3], in assay [4], in [5] and in assay [6] was inactive. For the same compound, the call in assay [7], in assay [8], in [9] and in assay [10] was inactive.
For `OC[C@H]1O[C@@H]2O[C@H]3[C@H](O)[C@@H](O)[C@@H](O[C@H]4[C@H](O)[C@@H](O)[C@@H](O[C@H]5[C@H](O)[C@@H](O)[C@@H](O[C@H]6[C@H](O)[C@@H](O)[C@@H](O[C@H]7[C@H](O)[C@@H](O)[C@@H](O[C@H]8[C@H](O)[C@@H](O)[C@@H](O[C@H]9[C@H](O)[C@@H](O)[C@@H](O[C@H]1[C@H](O)[C@H]2O)O[C@@H]9CO)O[C@@H]8CO)O[C@@H]7CO)O[C@@H]6CO)O[C@@H]5CO)O[C@@H]4CO)O[C@@H]3CO`, the outcome in [1], in assay [2], in assay [3], in [4], in [5] and in assay [6] was inactive. Further, the compound was classed as inactive in [7], in assay [8], in assay [9] and in assay [10].
In the case of `C#CC(C)(O)CC(C)C` (centres undefined), the outcome in [1], in assay [2], in [3], in assay [4], in [5] and in [6] was inactive. Moreover, the call in assay [7], in assay [8], in assay [9] and in [10] was inactive.
Take `CC(C)C[C@H](NC(=O)OCC1c2ccccc2-c2ccccc21)C(=O)O`: the compound was called inactive in assay [1], in assay [2], in assay [3], in assay [4], in assay [5] and in assay [6]. Also, the result in assay [7], in assay [8], in assay [9] and in [10] was inactive.
Take `Nc1ccc(Cl)c([N+](=O)[O-])c1`: the compound was called inactive in [1], in assay [2], in assay [3], in [4], in assay [5] and in assay [6]. Besides, the compound was called inactive in assay [7], in [8] and in [10].
Regarding `c1ccc(CN(Cc2ccccc2)Cc2ccccc2)cc1`, the compound was classed as inactive in assay [1], in assay [2], in assay [3], in [4], in assay [5] and in [6]. Also, the result in assay [7], in assay [8], in assay [9] and in [10] was inactive.
`CCCCCCCCSCCO`: the result in [1], in assay [2], in assay [3], in assay [4], in assay [5] and in assay [6] was inactive. Also, the outcome in assay [7], in assay [9] and in [10] was inactive. The AC50 in [8] is 153 µM (active).
Consider `C=C(C)CNCC`, for which the compound was called inactive in assay [1], in [2], in assay [3], in [4], in assay [5] and in assay [6]. Besides, the compound was classed as inactive in assay [7], in [8], in assay [9] and in assay [10].
